# Measured values reported in the supplement of paper PMC8253809.
# How the values were obtained:
# Assay in all cases: growth inhibition (% activity, log2 RLU normalised to DMSO / staurosporine); higher = more growth inhibition
# Details in all cases: 33 µM
# [1] = system: DIPGX29 (H3.3 K27M diffuse intrinsic pontine glioma line)
# Summary of the method: (§1)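 In triplicate, pHGG cell lines and H9-derived neural stem cells were treated for 7 days at 37 °C, 5% CO2 with approved drugs at a single final concentration of about 33 μM, added by pin tool. CellTiter-Glo luminescence, after log2 transformation, was normalised on each plate to % activity between solvent and positive control wells. Growth inhibition is reported as the median across replicates.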
# [2] = system: DIPGX37 (H3.3 K27M diffuse intrinsic pontine glioma line)
# Summary of the method: as §1
# [3] = system: DIPGX7 (H3.3 K27M diffuse intrinsic pontine glioma line)
# Summary of the method: as §1
# [4] = system: DIPGX9 (diffuse intrinsic pontine glioma line)
# Summary of the method: as §1
# [5] = system: HGGX39 (paediatric high-grade glioma line)
# Summary of the method: as §1
# [6] = system: HGGX6 (H3.3 G34R paediatric high-grade glioma line)
# Summary of the method: as §1
# [7] = system: HNSC
# Summary of the method: as §1
# [8] = system: SUDIPGIV (diffuse intrinsic pontine glioma line)
# Summary of the method: as §1
# [9] = system: SUDIPGVI (diffuse intrinsic pontine glioma line)
# Summary of the method: as §1
# [10] = system: SUDIPGXIII (diffuse intrinsic pontine glioma line)
# Summary of the method: as §1
Structure (SMILES),growth inhibition [1] [%],growth inhibition [2] [%],growth inhibition [3] [%],growth inhibition [4] [%],growth inhibition [5] [%],growth inhibition [6] [%],growth inhibition [7] [%],growth inhibition [8] [%],growth inhibition [9] [%],growth inhibition [10] [%]
CC(=O)Nc1cc([As](=O)(O)O)ccc1O,-0.747,1.33,-1.33,-0.567,0.328,0.00658,-0.382,-1.04,0.903,1.03
C=CCN.ClCC1CO1 (stereo not given),0.23,-1.75,1.62,1.51,2.03,-0.039,0.544,0.558,1.49,0.672
C=C1C[C@@H]2[C@H](CC[C@]3(C)C(=O)CC[C@@H]23)[C@@]2(C)C=CC(=O)C=C12,2.35,1.24,3.42,2.01,0.458,-1.58,-0.552,-2.53,-2.19,0.875
CCC(COC(=O)c1cc(OC)c(OC)c(OC)c1)(c1ccccc1)N(C)C (stereo not given),7.04,-5.85,26.9,2.8,7.48,5.32,52.1,23.2,-0.409,-13.6
Cc1cc(O)ccc1Cl,-0.668,0.714,0.716,-0.222,0.78,0.216,-2.46,-0.746,0.283,0.848
NCC(CC(=O)O)c1ccc(Cl)cc1 (stereo not given),1.57,-2.95,2.49,1.01,0.323,-0.203,33.3,2.9,-4.01,0.136
CN1c2ccccc2C(NCCCCCCC(=O)O)c2ccc(Cl)cc2S1(=O)=O (stereo not given),-1.12,-3.13,-0.607,0.503,-0.419,0.961,-2.51,-2.29,-1.84,0.605
CN(C)C(=O)Oc1ccc[n+](C)c1,0.471,-1.26,-0.161,0.978,0.907,0.761,-1.64,0.973,1.15,-0.0947
COc1ccc(C(CN(C)C)C2(O)CCCCC2)cc1 (stereo not given),1.29,1.34,1.7,0.288,0.682,-0.233,1.61,0.0945,-1.13,-0.0836
CN(C)C1C(=O)C(C(N)=O)=C(O)C2(O)C(=O)C3=C(O)c4c(O)cccc4C(C)(O)C3CC12 (stereo not given),-1.53,-2.75,0.404,-0.553,1.88,-0.661,-1.6,2.83,-2.69,-1.63
CC(O)(CS(=O)(=O)c1ccc(F)cc1)C(=O)Nc1ccc(C#N)c(C(F)(F)F)c1 (stereo not given),0.345,-1.44,1.23,0.462,1.55,0.395,-0.177,-0.994,2.38,1.16
Cc1cc(C(C#N)c2ccc(Cl)cc2)c(Cl)cc1NC(=O)c1cc(I)cc(I)c1O (stereo not given),-4.52,-1.84,-0.384,-2.01,-0.728,-4.74,4.96,-0.00583,-3.36,3.29
CCC1=C[C@H]2CN3CCc4c([nH]c5ccccc45)[C@](C(=O)OC)(C2)[C@H]13,-4.07,-1.56,-1.78,-1.01,-1.76,-3.94,-4.27,2.26,-1.41,-2.44
CN1C(=O)COc2c(C(=O)NC3CN4CCC3CC4)cc(Cl)cc21 (stereo not given),2.11,3.22,1.36,3.07,2.32,3.19,0.849,-0.021,3.53,1.12
O=S(=O)(F)Cc1ccccc1,0.493,-0.634,-0.837,-0.877,-0.194,-1.52,-0.438,-0.0165,1.21,0.305
C[C@]12CCC(=O)C=C1C=C[C@@H]1[C@@H]2CC[C@@]2(C)[C@H]1CC[C@@]2(O)CCC(=O)O,0.155,-0.641,2.17,1.05,0.878,-0.966,37.3,-0.186,-0.451,-0.386
C[C@@H]1O[C@@H](O[C@H]2C[C@@H](O)[C@]3(CO)[C@H]4[C@H](O)C[C@]5(C)[C@@H](C6=CC(=O)OC6)CC[C@]5(O)[C@@H]4CC[C@]3(O)C2)[C@H](O)[C@H](O)[C@H]1O,41.5,21.1,60.7,26.1,54.5,51.4,59.4,60.1,37.7,45.3
NCCc1c[nH]c2ccc(O)cc12,-2.73,0.315,-2.87,-2.24,-2.22,-1.35,-4.26,0.704,-3.47,0.646
C/C=C(\C)C(=O)N[C@@H](c1ccccc1)[C@@H](O)C(=O)O[C@H]1C[C@@]2(O)[C@@H](OC(=O)c3ccccc3)[C@@H]3[C@]4(OC(C)=O)CO[C@@H]4C[C@H](O)[C@@]3(C)C(=O)[C@H](OC(C)=O)C(=C1C)C2(C)C,11.3,8.35,8.08,23.2,33.6,19.9,59.9,37,0.972,4.19

Structure (SMILES),growth inhibition [1] [%],growth inhibition [2] [%],growth inhibition [3] [%],growth inhibition [4] [%],growth inhibition [5] [%],growth inhibition [6] [%],growth inhibition [7] [%],growth inhibition [8] [%],growth inhibition [9] [%],growth inhibition [10] [%]
C[N+]1(C)CCCC(OC(=O)C(O)(c2ccccc2)c2ccccc2)C1 (stereo not given),-0.577,0.259,-0.262,0.527,-0.329,-1.01,20.4,-0.578,-2.44,-1.44
C[N+](C)(C)CCCCCCCCCC[N+](C)(C)C,0.486,-0.577,1.7,1.41,3.26,2.4,1.52,0.278,4.87,-1.36
C=CC[C@]1(O)CC[C@H]2[C@@H]3CCC4=CC(=O)CCC4=C3C=C[C@@]21C,1.35,1.67,-0.403,1.01,1.7,1.91,2.23,1.08,1.88,2.31
CN1C(=O)CCS(=O)(=O)C1c1ccc(Cl)cc1 (stereo not given),0.502,0.814,0.531,1.13,2.2,1.29,2.59,0.226,-0.17,-0.0547
CNC(=O)Oc1ccc2c(c1)[C@]1(C)CCN(C)[C@@H]1N2C,-0.0328,2.09,-0.713,-0.267,-1.19,1.68,-0.354,-0.781,2.19,1.12
CC[C@@]1(O)C(=O)OCc2c1cc1n(c2=O)Cc2cc3ccccc3nc2-1,11.8,-1.33,11.4,14.7,39.5,13.4,65.8,46.6,2.42,2.77
CC(=O)OC1CN2CCC1CC2 (stereo not given),-0.533,1.16,0.391,1.28,1.15,-1.32,2.31,-0.883,1.26,0.846
O=P1(N(CCCl)CCCl)NCCCO1 (stereo not given),-1.28,-0.973,-2.34,-0.609,-1.32,-0.517,-1.67,-2.17,-1.97,-0.0596
O=C1CC[C@@]2(O)[C@H]3Cc4ccc(O)c5c4[C@@]2(CCN3CC2CC2)[C@H]1O5,1.67,1.95,2.36,2.58,3.26,2.55,3.56,1.52,3.67,-0.861
Cc1cccc(Cc2c[nH]cn2)c1C,1.63,3.84,4.17,3.18,5.48,2.59,4.93,6.05,6.15,0.33
O=C(O)c1nn(Cc2ccc(Cl)cc2Cl)c2ccccc12,1.18,2.18,1.47,-0.0993,1.2,-0.667,30.5,3.06,-3.75,-0.117
COC(=O)C1=CCCN(C)C1,2.02,4.11,0.892,1.35,1.54,1.61,1.06,0.353,3.57,1.1
COc1cc2c(cc1OC)[C@@]13CCN4CC5=CCO[C@H]6CC(=O)N2[C@H]1[C@H]6[C@H]5C[C@H]43,-3.31,0.569,3.92,0.679,5.09,-3.27,19.6,0.395,1.58,10.4
O=c1[nH]c2ccccc2n1CCCN1CCC(n2c(=O)[nH]c3cc(Cl)ccc32)CC1,1.24,-0.863,0.225,-0.635,3.76,1.12,1.78,-1.4,-2.62,-2.52
O=C(O[C@H]1C[N+]2(CCCOc3ccccc3)CCC1CC2)C(O)(c1cccs1)c1cccs1,-1.76,-1.33,-0.665,-1.04,-0.0721,-0.623,3.39,-1.77,-5.53,0.0508
Cc1c(N)nc(C(CC(N)=O)NCC(N)C(N)=O)nc1C(=O)NC(C(=O)NC(C)C(O)C(C)C(=O)NC(C(=O)NCCc1nc(-c2nc(C(=O)NCCC[S+](C)C)cs2)cs1)C(C)O)C(O[C@@H]1O[C@@H](CO)[C@@H](O)[C@H](O)[C@@H]1O[C@H]1O[C@H](CO)[C@@H](O)[C@H](OC(N)=O)[C@@H]1O)c1cnc[nH]1 (stereo not given in full),3.71,5.42,1.63,17.8,8.29,4.24,56.5,32.5,1.68,4.14
CC(C)c1c(CN(C)C(C)Cc2ccccc2)n(C)n(-c2ccccc2)c1=O (stereo not given),2.25,0.985,2.59,-0.334,-0.152,-0.564,48.4,1.4,-1.33,2.29
OC(c1ccccc1)(c1ccccc1)C1CCNCC1,0.581,-0.7,-0.982,-0.0248,-0.475,0.616,-1.42,-1.01,0.144,1.52
CCC1(c2cccc(O)c2)CCCCN(C)C1 (stereo not given),0.813,0.766,-0.204,0.246,-0.148,-2.47,18.5,-0.915,-3.26,-1.39
